This is an account of results in doi:10.1101/2024.03.05.583629.

For one test, the target named is pT7_6His-AlfaTag-HOXD13 (human, UniProt P35453 263-343). The test can be described thus: PADIT-seq. The settings on record: dsDNA, one strand shown.
The target in a further test is pT7_6His-AlfaTag-ZIF268 (human, UniProt P18146 335-423). The test can be described thus: PADIT-seq. Conditions: dsDNA, one strand shown.

Chain of pT7_6His-AlfaTag-HOXD13 (P35453 263-343): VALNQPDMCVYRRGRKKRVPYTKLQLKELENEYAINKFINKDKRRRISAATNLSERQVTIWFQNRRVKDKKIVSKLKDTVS

As for “CTCGAGGATATCAAGATCTGGCCTCGGCCAGATAAAAGGAACCTCTAGCTAGCCGACTCACTATAGGGATAATCGCCCTGAGCAAAGACC”, the values for the binding signal with pT7_6His-AlfaTag-HOXD13 and with pT7_6His-AlfaTag-ZIF268 were 0.383 ± 0.117 log2FC and 0.0449 ± 0.11 log2FC, respectively.

For the sequence “CTCGAGGATATCAAGATCTGGCCTCGGCAGCGTAAAAGGAACCTCTAGCTAGCCGACTCACTATAGGGATAATCGCCCTGAGCAAAGACC”, the figures for the binding signal with pT7_6His-AlfaTag-HOXD13 and in the test with pT7_6His-AlfaTag-ZIF268 were 0.403 ± 0.0993 log2FC and 0.0644 ± 0.094 log2FC, respectively. In turn, “CTCGAGGATATCAAGATCTGGCCTCGGCCGGTGGGCGGGAACCTCTAGCTAGCCGACTCACTATAGGGATAATCGCCCTGAGCAAAGACC” gave a binding signal with pT7_6His-AlfaTag-ZIF268 of 1.3 ± 0.0687 log2FC. Turning to “CTCGAGGATATCAAGATCTGGCCTCGGCATTTTAGGGGGAACCTCTAGCTAGCCGACTCACTATAGGGATAATCGCCCTGAGCAAAGACC”, the binding signal with pT7_6His-AlfaTag-HOXD13 came out at 1.57 ± 0.105 log2FC; in the test with pT7_6His-AlfaTag-ZIF268 it was 0.0683 ± 0.108 log2FC.

As to “CTCGAGGATATCAAGATCTGGCCTCGGCATCCTAAAAGGAACCTCTAGCTAGCCGACTCACTATAGGGATAATCGCCCTGAGCAAAGACC”, the binding signal with pT7_6His-AlfaTag-HOXD13 was 0.337 ± 0.103 log2FC; with pT7_6His-AlfaTag-ZIF268, 0.0323 ± 0.0965 log2FC. With “CTCGAGGATATCAAGATCTGGCCTCGGCCCTTTAAAAGGAACCTCTAGCTAGCCGACTCACTATAGGGATAATCGCCCTGAGCAAAGACC”, the binding signal is 2.14 ± 0.0827 log2FC in the test with pT7_6His-AlfaTag-HOXD13 and 0.0924 ± 0.0888 log2FC in the test with pT7_6His-AlfaTag-ZIF268. Regarding “CTCGAGGATATCAAGATCTGGCCTCGGCTTTTTAGGCGGAACCTCTAGCTAGCCGACTCACTATAGGGATAATCGCCCTGAGCAAAGACC”, the binding signal was determined as 0.0492 ± 0.119 log2FC with pT7_6His-AlfaTag-HOXD13 and 0.0276 ± 0.11 log2FC with pT7_6His-AlfaTag-ZIF268. In the case of “CTCGAGGATATCAAGATCTGGCCTCGGCAGGATAAAAGGAACCTCTAGCTAGCCGACTCACTATAGGGATAATCGCCCTGAGCAAAGACC”, the binding signal is 0.374 ± 0.0721 log2FC with pT7_6His-AlfaTag-HOXD13 and 0.0545 ± 0.0675 log2FC with pT7_6His-AlfaTag-ZIF268. As for “CTCGAGGATATCAAGATCTGGCCTCGGCGTTTTAACAGGAACCTCTAGCTAGCCGACTCACTATAGGGATAATCGCCCTGAGCAAAGACC”, the values for the binding signal in the test with pT7_6His-AlfaTag-HOXD13 and in the test with pT7_6His-AlfaTag-ZIF268 were 1.92 ± 0.0739 log2FC and 0.0535 ± 0.0797 log2FC, respectively.
